Records with an inconclusive call do not appear. The source made the active and inactive calls. Unless noted, calls come from the whole dose curve; as a rule, active = well fitted curve in the direction sought with a large enough effect; inconclusive = small, poorly fitted or top-dose-only effect, or another doubt; inactive = no such curve, though single readings can be large; an effect the other way counts as inactive or inconclusive.
How the values were obtained:
[1] = qHTS Assay for Lipid Storage Modulators (AID 1519; calls by dose curve; for activity change, negative = inhibition: % is set by controls: 0 for no effect and ±100 for the full control effect); details: Drosophila S3 cells, BODIPY lipid droplet/cell ratio, laser cytometry, cells loaded with oleic acid
Outline: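 Cells seeded at 5,000 per well were treated with compounds over a concentration series and loaded with oleic acid (400 uM, as added). Lipid droplet fluorescence (488 nm excitation, 500-530 nm channel) was read by laser-scanning cytometry and normalized to 20 uM Triacsin C.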

[2] = biological target: Alpha-galactosidase A (Homo sapiens) (UniProt P06280); test: Counterscreen for Glucocerebrosidase Inhibitors: qHTS Assay for Human alpha-Galactosidase at pH 4.5 (AID 992); note: 0% is about no effect
Outline: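 Fluorogenic 1536-well qHTS at pH 4.5 (citrate, Tween-20): 2 nM enzyme, 80 uM 4-MU-alpha-galactoside, 20 min room temperature, NaOH/glycine stop. Titration 0.7 nM to 77 uM, data normalized to no-enzyme and full-activity controls, Hill-fitted AC50.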

[3] = biological target: alpha-glucosidase (Oryza sativa, rice) (UniProt Q653V4); test: Counterscreen for Glucocerebrosidase Inhibitors: qHTS Assay for Rice alpha-Glucosidase at pH 5.0 (AID 997);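 note: 0% = full activity with enzyme and -100% = basal without enzyme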
Outline: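 Endpoint fluorogenic assay at pH 5.0: compounds (0.7 nM to 77 uM) titrated against 4 nM rice enzyme and 400 uM 4-MU-alpha-glucoside for 20 min at room temperature; NaOH/glycine stop, read ex 365/em 440 nm, Hill-fitted AC50.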

[4] = biological target: DNA repair nuclease/redox regulator APEX1 (Homo sapiens) (UniProt P27695); test: qHTS Validation Assay for Inhibitors of the Human Apurinic/apyrimidinic Endonuclease 1 (APE1) (AID 1705; note: potency is the fitted concentration of half-maximal effect;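 for activity change, negative = inhibition: TAMRA fluorescence gain over two minutes as APE1 cuts a quenched THF abasic duplex; % is set by controls: 0 for no effect and ±100 for the full control effect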)
Outline: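 Human APE1 was preincubated with compound for 15 min at room temperature, then 50 nM (final) THF-abasic double-stranded DNA substrate bearing 5'-TAMRA and 3'-BHQ-2 was added. Incision-driven fluorescence rise (ex 525/em 598 nm) was read kinetically.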

[5] = Counterscreen for APE1 Inhibitors: Fluorescent Dye Displacement Validation Assay (AID 1707);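 note: plate controls were ThO with dsDNA and no compound for no effect and ThO without dsDNA for full effect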
Outline: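 Counterscreen flags promiscuous DNA binders: compounds displacing ThO from duplex DNA (abasic THF site, 50 nM) reduce 540 nm emission (480 nm excitation). ThO 250 nM final; Tris-HCl pH 7.5 with NaCl, MgCl2 and Tween-20.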

[6] = biological target: Endonuclease 4 (Escherichia coli (strain K12)) (UniProt P0A6C1); test: Counterscreen for APE1 Inhibitors: qHTS Validation Assay for Inhibitors of Endonuclease IV (AID 1708); note: potency is the fitted concentration of half-maximal effect; for activity change, negative = inhibition: % is set by controls: 0 for no effect and ±100 for the full control effect
Outline: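 Conditions: 2 nM enzyme, 50 nM TAMRA/BHQ-2 substrate, pH 7.5 Tris buffer with 2 mM MgCl2, RT. Compound preincubation 15 min; readout three fluorescence reads 60 s apart, third-minus-first.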

[7] = qHTS for differential inhibitors of proliferation of Plasmodium falciparum line 7G8 (AID 1815);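 note: parasite growth measured after three days of incubation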; note: potency is the fitted concentration of half-maximal effect;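 for activity change, negative = inhibition: plate controls were vehicle wells for no effect and reference inhibitor wells for full effect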
[8] = qHTS for differential inhibitors of proliferation of Plasmodium falciparum line GB4 (AID 1816); details: Potency: Plasmodium falciparum GB4 proliferation inhibition;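 note: parasite growth measured after 72 h incubation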; note: potency is the fitted concentration of half-maximal effect;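 for activity change, negative = inhibition: 0% = vehicle DMSO and -100% = reference inhibitor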
[9] = qHTS for differential inhibitors of proliferation of Plasmodium falciparum line 3D7 (AID 1876); note: potency is the fitted concentration of half-maximal effect
[10] = biological target: Alpha-galactosidase (Coffea arabica) (UniProt Q42656); test: Counterscreen for Glucocerebrosidase Inhibitors: qHTS Assay for Coffee Bean alpha-Galactosidase at pH 5.9 (AID 998);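 note: plate controls were uninhibited enzyme for no effect and no-enzyme basal signal for full effect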
Outline: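 Enzyme 2 nM + cpd (0.7 nM–77 uM titration) + 4-MU-alpha-Gal 80 uM, pH 5.9 citrate/Tween-20, RT 20 min, NaOH/glycine stop pH 10, fluor 365/440. Normalized to no-enzyme and full-activity controls; Hill-fit AC50.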

[11] = measured here: cell count channel max response
[12] = measured here: lipid channel max response

Alpha-galactosidase (Coffea arabica), sequence (Q42656 whole entry, looked up): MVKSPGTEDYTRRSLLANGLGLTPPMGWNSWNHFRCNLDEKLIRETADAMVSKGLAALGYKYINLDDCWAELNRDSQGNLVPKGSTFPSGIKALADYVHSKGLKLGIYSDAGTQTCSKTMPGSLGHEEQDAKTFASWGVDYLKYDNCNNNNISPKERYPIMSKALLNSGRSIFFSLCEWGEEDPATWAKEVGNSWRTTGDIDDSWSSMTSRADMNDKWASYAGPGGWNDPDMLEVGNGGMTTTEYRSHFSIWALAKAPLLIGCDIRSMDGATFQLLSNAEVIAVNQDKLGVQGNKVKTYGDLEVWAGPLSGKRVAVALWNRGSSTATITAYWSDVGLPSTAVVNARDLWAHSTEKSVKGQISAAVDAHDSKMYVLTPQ
DNA repair nuclease/redox regulator APEX1 (Homo sapiens), sequence (P27695 whole entry, looked up): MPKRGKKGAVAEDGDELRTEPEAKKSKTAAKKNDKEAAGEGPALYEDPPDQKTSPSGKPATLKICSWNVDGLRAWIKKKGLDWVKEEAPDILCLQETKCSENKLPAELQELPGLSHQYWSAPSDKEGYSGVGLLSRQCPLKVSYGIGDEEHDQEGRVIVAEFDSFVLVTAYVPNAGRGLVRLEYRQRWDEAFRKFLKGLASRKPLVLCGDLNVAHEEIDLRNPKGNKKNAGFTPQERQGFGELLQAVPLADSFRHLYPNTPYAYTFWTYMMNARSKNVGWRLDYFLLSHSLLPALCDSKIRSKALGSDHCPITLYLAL
Alpha-galactosidase A (Homo sapiens), sequence (P06280 whole entry, looked up): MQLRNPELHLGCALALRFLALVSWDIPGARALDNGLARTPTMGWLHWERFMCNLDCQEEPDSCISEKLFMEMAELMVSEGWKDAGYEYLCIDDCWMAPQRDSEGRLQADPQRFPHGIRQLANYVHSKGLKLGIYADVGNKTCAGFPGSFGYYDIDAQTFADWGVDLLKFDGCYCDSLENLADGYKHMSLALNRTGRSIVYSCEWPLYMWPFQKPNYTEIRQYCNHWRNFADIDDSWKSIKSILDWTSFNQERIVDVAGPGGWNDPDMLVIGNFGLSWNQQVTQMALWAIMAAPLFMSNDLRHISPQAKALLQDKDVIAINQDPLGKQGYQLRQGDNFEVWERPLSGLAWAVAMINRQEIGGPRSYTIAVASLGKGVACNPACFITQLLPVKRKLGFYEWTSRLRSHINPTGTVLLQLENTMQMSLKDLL

O=S(=O)(O)c1cc(O)ccc1O
activity change, negative = inhibition ([1]; at 25.7 µM (top of the series)): 1.28% (inactive)
max response [1, 11]: 11.8%
max response [1, 12]: 12.6%

NC(=O)CI
outcome [2]: inactive
outcome [3]: inactive
Potency [4]: inactive
Potency [5]: inactive
Potency [6]: inactive
Potency [7]: inactive
Potency [8]: inactive
Potency [9]: inactive

CCN(CCCl)Cc1ccccc1Br
outcome [2]: inactive
outcome [3]: inactive
outcome [10]: inactive
activity change, negative = inhibition ([1]; at 57.5 µM (top of the series)): -2.24% (inactive)
max response [1, 11]: 32.6%
max response [1, 12]: 31.1%
Potency [4]: inactive
Potency [5]: inactive
Potency [8]: 12.6 µM (active)
Potency [9]: 10 µM (active)

C[C@]12Cc3cn4c(nc3C=C1CCC1C2CC[C@@]2(C)[C@H]1CC[C@@]2(O)C#N)nc1ccccc14 (stereo not given in full)
Potency [4]: inactive
Potency [5]: inactive
Potency [6]: inactive
Potency [7]: 1.26 µM (active)
Potency [8]: 3.16 µM (active)
Potency [9]: 2.82 µM (active)

NC(Cc1ccc(N(CCCl)CCCl)cc1)C(=O)O (stereo not given)
activity change, negative = inhibition ([1]; at 57.5 µM (top of the series)): 5.85% (inactive)
max response [1, 11]: 17.5%
max response [1, 12]: 28.4%
Potency [4]: inactive
Potency [5]: inactive
Potency [6]: inactive
Potency [7]: 10 µM (active)
Potency [8]: 11.2 µM (active)
Potency [9]: 10 µM (active)

CCCCCCC(C)(C)c1ccc([C@@H]2C[C@H](O)CC[C@H]2CCCO)c(O)c1
activity change, negative = inhibition ([1]; at 57.5 µM (top of the series)): -5.44% (inactive)
max response [1, 11]: 8.54%
max response [1, 12]: 2.73%
Potency [5]: inactive
Potency [7]: 1.78 µM (active)
Potency [8]: 2.24 µM (active)
Potency [9]: 5.01 µM (active)

CCC(=O)O[C@@](Cc1ccccc1)(c1ccccc1)[C@@H](C)CN(C)C
activity change, negative = inhibition ([1]; at 25.7 µM (top of the series)): -2.5% (inactive)
max response [1, 11]: -5.05%
max response [1, 12]: -7.97%

NC(N)=Nc1ccc2[nH]c3c(c2c1)C[C@@]1(O)[C@H]2Cc4ccc(O)c5c4[C@@]1(CCN2CC1CC1)[C@H]3O5
activity change, negative = inhibition ([1]; at 57.5 µM (top of the series)): -5.63% (inactive)
max response [1, 11]: -1.13%
max response [1, 12]: -6.88%
Potency [4]: inactive
Potency [5]: inactive
Potency [6]: inactive
Potency [7]: inactive
Potency [9]: inactive

C[C@@H](Cc1ccccc1)NCCC(c1ccccc1)c1ccccc1
activity change, negative = inhibition ([1]; at 25.7 µM (top of the series)): -10.7% (inactive)
max response [1, 11]: -11.9%
max response [1, 12]: -23.1%

CN1CC[C@@]2(C)c3cc(O)ccc3N(C)C12 (stereo not given in full)
activity change, negative = inhibition ([1]; at 57.5 µM (top of the series)): 0.587% (inactive)
max response [1, 11]: -12.4%
max response [1, 12]: -11.4%
Potency [4]: inactive
Potency [5]: inactive
Potency [6]: inactive
Potency [7]: 12.6 µM (active)
Potency [8]: 11.2 µM (active)
Potency [9]: 11.2 µM (active)

C[N+](C)(C)CCOC(=O)CBr
outcome [2]: inactive
outcome [3]: inactive
outcome [10]: inactive
Potency [4]: inactive
Potency [5]: inactive
Potency [6]: inactive
Potency [7]: inactive
Potency [8]: inactive
Potency [9]: inactive

CN1[C@@H]2CC[C@H]1CC(OC1c3ccccc3CCc3ccccc31)C2 (stereo not given in full)
activity change, negative = inhibition ([1]; at 25.7 µM (top of the series)): -3.36% (inactive)
max response [1, 11]: -5.63%
max response [1, 12]: -11.3%

Cc1c2ccncc2c(C)c2c1[nH]c1ccccc12
outcome [2]: inactive
outcome [3]: inactive
outcome [10]: inactive
Potency [4]: 3.16 µM (active)
Potency [5]: inactive
Potency [6]: 2.82 µM (active)
Potency [7]: 0.794 µM (active)
Potency [8]: 0.398 µM (active)
Potency [9]: 0.447 µM (active)

CN1CCc2cc(O)cc3c2[C@H]1Cc1ccc(O)c(O)c1-3
outcome [2]: inactive
outcome [3]: inactive
outcome [10]: inactive

— PubChem BioAssay (NCATS)
